Data taken from the supplement of paper PMC4723716.
± gives the uncertainty stated by the source. In all, about 9,900 compounds were measured (“viability index relative to DMSO control”: median about 1, lowest 2% from about 0.85 on). The sample as a whole holds a higher share of the lowest values than the screen did.

Test system: Plasmodium falciparum NF54 stage V gametocytes
Experiment: viability index relative to DMSO control (fraction); higher = less gametocyte killing
Conditions: 2.5 µM, incubation time: 72 h
Summary of the method: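 In 1,536-well plates, 10 µl of serum-free medium holding P. falciparum NF54 stage V gametocytes (0.75% gametocytemia, 1.25% hematocrit) received compound at 2.5 µM for 72 hr at 37°C in low oxygen. After one to two hours with 3 µl of 2.5 µM MitoTracker Red CMXRos containing 0.13% saponin, red particles of 20–70 µm2 were counted in a single field per well. Viability index is reported as the particle count over the plate mean of wells treated with solvent only.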

[1] = library set: Broad Institute DOS

Row | Structure (SMILES) | viability index [1] | viability index (library set: Broad Institute Blood Stage)
1 | C/C=C/c1ccc([C@H]2[C@@H](CO)N3C(=O)CN(S(=O)(=O)c4ccccc4)C[C@H]23)cc1 | 0.975 ± 0.12 | –
2 | COc1cccc(S(=O)(=O)N2CCCCN3[C@H](CO)[C@H](c4ccc(C#CCC(C)C)cc4)[C@@H]3C2)c1 | 1 ± 0.078 | –
3 | Cc1ccccc1-c1ccc2c(c1)O[C@@H](CN(C)C(=O)Nc1ccc(C(F)(F)F)cc1)[C@H](C)CN([C@@H](C)CO)S2(=O)=O | 1.09 ± 0.078 | –
4 | CCS(=O)(=O)Nc1ccc2c(c1)C(=O)N(C)[C@H]1CC[C@H](CC(=O)NCCCN3CCOCC3)O[C@@H]1CO2 | 1.03 ± 0.07 | –
5 | COc1ccccc1S(=O)(=O)N1[C@@H]2CNC[C@H]1[C@@H]2c1ccc(-c2ccncc2)cc1 | 1.06 ± 0.032 | –
6 | CO[C@H]1CN(C)C(=O)c2cc(NC(=O)NC(C)C)ccc2OC[C@@H](C)N(C(=O)CN(C)C)C[C@H]1C | 1.03 ± 0.043 | –
7 | OC[C@@H]1[C@H](c2ccc(-c3cccnc3)cc2)[C@@H]2CN(Cc3ccccn3)CCCCN12 | 1.04 ± 0.06 | –
8 | COc1ccccc1-c1ccc2c(c1)[C@@H]1[C@@H](CCN1S(=O)(=O)c1ccc(C)cc1)[C@H](CO)N2 | 0.836 ± 0.028 | –
9 | C[C@H](CO)N1C[C@H](C)[C@H](CN(C)S(=O)(=O)c2ccc([N+](=O)[O-])cc2)OCc2ccccc2-c2c(n(C)c3ccccc23)C1=O | 0.969 ± 0.015 | –
10 | COCC(=O)N1CC[C@@]2(CC1)CN(Cc1ccccc1Cl)[C@H](CO)c1[nH]c3cc(OC)ccc3c21 | 1.023 ± 0.0089 | –
11 | COc1ccc2c3c([nH]c2c1)[C@@H](CO)N(C[C@]31CCN(CC1)C(=O)Nc1ccc(F)cc1F)C(C)=O | 1.07 ± 0.056 | –
12 | O=C(Nc1cccc(F)c1)N1CCCCN2[C@H](C1)[C@@H](c1ccc(C#Cc3cccnc3)cc1)[C@@H]2CO | 0.81 ± 0.05 | –
13 | Cc1ccccc1S(=O)(=O)N1C[C@@H]2N[C@H](C1)[C@@H]2c1ccc(/C=C/c2ccccc2)cc1 | 0.771 ± 0.028 | –
14 | CC(C)C#Cc1ccc([C@@H]2[C@@H](CO)N3C(=O)CN(C(=O)Cc4ccccc4)C[C@@H]23)cc1 | 1.07 ± 0.047 | –
15 | CC(C)CC#Cc1ccc([C@H]2[C@H](CO)N3CCCCN(C(=O)Nc4ccccc4)C[C@@H]23)cc1 | 0.935 ± 0.034 | –
16 | CN(C[C@H]1[C@@H](c2ccc(C3=CCCC3)cc2)[C@@H](CO)N1CCC(F)(F)F)S(C)(=O)=O | 1.02 ± 0.046 | –
17 | COc1ccc(NC(=O)Nc2cccc3c2O[C@@H](CN(C)Cc2ccc(C(=O)O)cc2)[C@@H](C)CN([C@@H](C)CO)C3=O)cc1 | 0.95 ± 0.17 | –
18 | COc1ccccc1CN1CC[C@@H]2[C@H]1c1cc(-c3cccc(C(=O)N(C)C)c3)ccc1N[C@@H]2CO | 1.09 ± 0.028 | –
19 | O=C(C1CCOCC1)N1CC(=O)N2[C@H](C1)[C@H](c1ccc(C#CC3CCCCC3)cc1)[C@@H]2CO | 1.03 ± 0.018 | –
20 | C[C@@H]1CN([C@@H](C)CO)C(=O)c2c(c3ccccc3n2C)-c2ccccc2CO[C@H]1CN(C)S(=O)(=O)c1ccc([N+](=O)[O-])cc1 | 0.93 ± 0.086 | –
21 | O=C(Nc1cccc(F)c1)N1CCCCN2[C@H](CO)[C@@H](c3ccc(C#Cc4cccnc4)cc3)[C@@H]2C1 | 1.07 ± 0.078 | –
22 | CN(C)C(=O)c1cccc(-c2ccc3c(c2)[C@H]2[C@H](CCN2Cc2nccs2)[C@@H](CO)N3)c1 | 1.18 ± 0.023 | –
23 | O=S(=O)(c1cccc(F)c1)N1CC[C@H]2[C@H](CO)Nc3ccc(C#Cc4ccccc4F)cc3[C@H]21 | 1.1 ± 0.012 | –

Row | Structure (SMILES) | viability index [1] | viability index (library set: Broad Institute Blood Stage)
24 | COc1ccc(S(=O)(=O)Nc2ccc3c(c2)C(=O)N([C@@H](C)CO)C[C@H](C)[C@@H](CN(C)Cc2ccc(C(F)(F)F)cc2)OCCCC[C@@H](C)O3)cc1 | 0.829 ± 0.0097 | –
25 | O=C(Cc1ccncc1)NCC[C@H]1CC[C@H](NS(=O)(=O)c2ccccc2Cl)[C@H](CO)O1 | 1.09 ± 0.031 | –
26 | COCC#Cc1ccc([C@@H]2[C@@H](CO)N3C(=O)CN(C(=O)c4ccncc4)C[C@H]23)cc1 | 1.12 ± 0.087 | –
27 | COc1ccc(S(=O)(=O)Nc2ccc3c(c2)C(=O)N([C@H](C)CO)C[C@@H](C)[C@@H](CN(C)S(=O)(=O)c2ccc(Cl)cc2)OCCCC[C@@H](C)O3)cc1 | 0.533 ± 0.11 | –
28 | CN(C)C(=O)c1cccc(-c2ccc3c(c2)[C@H]2[C@H](CCN2Cc2nccs2)[C@H](CO)N3)c1 | 0.818 ± 0.014 | –
29 | CCS(=O)(=O)N1CC[C@@]2(CC1)CN([C@@H](CO)c1c2c2ccc(OC)cc2n1C)C(=O)c1cccc(F)c1 | 1.02 ± 0.079 | –
30 | COc1ccc(S(=O)(=O)Nc2ccc3c(c2)C(=O)N([C@@H](C)CO)C[C@@H](C)[C@@H](CN(C)S(=O)(=O)c2ccc(Cl)cc2)OCCCC[C@@H](C)O3)cc1 | 0.77 ± 0.046 | –
31 | CO[C@H]1CC[C@@H]2CCOc3c(C#N)cccc3C(=O)N(C)C[C@H](OC)[C@@H](C)C(=O)N(C)C[C@@H]1O2 | 1.01 ± 0.033 | –
32 | O=C(Nc1ccccc1F)N1CCCCN2[C@H](CO)[C@@H](c3ccc(/C=C/c4ccccc4)cc3)[C@@H]2C1 | 0.961 ± 0.019 | –
33 | C[C@@H]1CN([C@@H](C)CO)C(=O)c2cccc(NC(=O)Nc3ccccc3)c2O[C@@H]1CN(C)C(=O)Nc1ccc(F)cc1 | – | 0.727 ± 0.041
34 | CCS(=O)(=O)Nc1ccc2c(c1)C(=O)N(C)[C@@H]1CC[C@H](CC(=O)NCc3ccc(OC)cc3)O[C@H]1CO2 | 1.01 ± 0.078 | –
35 | C[C@H]1CN([C@@H](C)CO)C(=O)c2cc(C#Cc3ccccc3)cnc2O[C@@H]1CN(C)C(=O)c1ccccc1 | 0.919 ± 0.071 | –
36 | Cc1cc(C(=O)Nc2ccc3c(c2)C(=O)N(C)[C@H]2CC[C@H](CC(=O)O)O[C@@H]2CO3)no1 | 0.927 ± 0.12 | –
37 | Cc1cccc(S(=O)(=O)N2CC[C@H]3[C@H](CO)Nc4ccc(-c5ccccc5F)cc4[C@H]32)c1 | 1.08 ± 0.023 | –
38 | O=C(C1CCC1)N1C[C@@H]2N[C@H](C1)[C@@H]2c1ccc(-c2cncnc2)cc1 | 1.115 ± 0.0039 | –
39 | C[C@@H]1CN([C@H](C)CO)C(=O)c2ccccc2-c2ccccc2CO[C@@H]1CN(C)C(=O)Nc1cccc(Cl)c1Cl | 0.894 ± 0.05 | –
40 | C[C@@H]1CN([C@@H](C)CO)C(=O)c2cc(NC(=O)CCC(F)(F)F)ccc2O[C@@H](C)CCCCO[C@@H]1CN(C)C(=O)Nc1cccc2ccccc12 | 0.734 ± 0.082 | –
41 | O=C(c1cnccn1)N1CC(=O)N2[C@H](CO)[C@@H](c3ccc(-c4cccc(F)c4)cc3)[C@@H]2C1 | 0.99 ± 0.047 | –
42 | COc1ccc2c3c([C@@H](CO)N(C)C[C@]33CCN(CC3)C(=O)c3ccc4OCOc4c3)n(C)c2c1 | 0.9516 ± 0.0011 | –
43 | COC(=O)C[C@H]1CC[C@H]2[C@@H](COc3ccc(NS(=O)(=O)c4ccc(C)cc4)cc3C(=O)N2C)O1 | 1.114 ± 0.0014 | –
44 | C[C@H](CO)N1C[C@H](C)[C@H](CN(C)S(=O)(=O)c2cn(C)cn2)Oc2cc(C#Cc3cccc(F)c3)ccc2S1(=O)=O | 0.9878 ± 0.0014 | –
45 | C[C@H]1CN([C@@H](C)CO)C(=O)c2c(c3ccccc3n2C)-c2ccccc2CO[C@H]1CN(C)Cc1cccc(C(F)(F)F)c1 | 0.952 ± 0.02 | –
46 | O=C(C[C@H]1CC[C@H](NC(=O)C2CC2)[C@H](CO)O1)Nc1ccccc1 | 0.992 ± 0.033 | –

Row | Structure (SMILES) | viability index [1] | viability index (library set: Broad Institute Blood Stage)
47 | O=C(N[C@H]1C=C[C@@H](CC(=O)N2CCN(c3ccccc3)CC2)O[C@H]1CO)c1ccccc1 | 1.04 ± 0.087 | –
48 | COc1ccc(cc1)S(=O)(=O)N1C[C@@]2(C1)CN([C@@H](CO)c1c2c2ccc(OC)cc2n1C)C(=O)CN(C)C | 0.95 ± 0.059 | –
49 | C[C@H](CO)N1C[C@H](C)[C@H](CN(C)C(=O)Nc2ccc(C(F)(F)F)cc2)Oc2ccc(NS(=O)(=O)c3ccc(Cl)cc3)cc2CC1=O | 1.009 ± 0.0083 | –
50 | CCCC(=O)Nc1ccc2c(c1)C(=O)N(C)C[C@@H](OC)[C@@H](C)CN(Cc1ccc(F)cc1)[C@@H](C)CO2 | 0.941 ± 0.11 | –
51 | C[C@@H]1CN([C@@H](C)CO)C(=O)c2ccccc2-c2ccccc2CO[C@@H]1CN(C)Cc1cccc2c1OCCCO2 | 1 ± 0.11 | –
52 | C/C=C/c1ccc([C@@H]2[C@H](CO)N3CCCCN(S(=O)(=O)c4ccc(OC)cc4)C[C@@H]23)cc1 | 1.03 ± 0.014 | –
53 | C[C@H]1CN([C@@H](C)CO)C(=O)c2cc(-c3cccc(C#N)c3)cnc2O[C@@H]1CN(C)C(=O)C1CCOCC1 | 1.04 ± 0.025 | –
54 | COc1ccc2c3c([C@@H](CO)N(C[C@]33CCN(CC3)C(=O)c3ccccc3)C(=O)c3ccccc3)n(C)c2c1 | 0.761 ± 0.011 | –
55 | C[C@@H]1C/C=C/C[C@@H](c2ccccc2)NC(=O)[C@H](C)N(C)C(=O)c2ccccc2O1.C[C@@H]1C/C=C\C[C@@H](c2ccccc2)NC(=O)[C@H](C)N(C)C(=O)c2ccccc2O1 | 1 ± 0.069 | –
56 | Cc1noc(C)c1NC(=O)N[C@H]1C=C[C@H](CC(=O)Nc2ccc(-c3ccccc3)cc2)O[C@H]1CO | 1.0744 ± 0.00039 | –
57 | O=C(Nc1cc(F)ccc1F)N1CCCCN2[C@H](CO)[C@H](c3ccc(C4=CCCCC4)cc3)[C@H]2C1 | 0.686 ± 0.018 | –
58 | Cc1ccccc1-c1ccc([C@@H]2[C@@H]3CN(Cc4cocn4)C[C@H]2N3)cc1 | 0.949 ± 0.05 | –
59 | C[C@H](CO)N1C[C@H](C)[C@@H](CN(C)Cc2ccc(Oc3ccccc3)cc2)Oc2c(NC(=O)CCC(F)(F)F)cccc2C1=O | 0.888 ± 0.11 | –
60 | COc1ccc2c3c([C@@H](CO)N(CC4CC4)C[C@]33CN(C3)C(=O)c3ccc4OCOc4c3)n(C)c2c1 | 1.02 ± 0.016 | –
61 | O=C(Cc1cccnc1)N1CC(=O)N2[C@H](C1)[C@@H](c1ccc(/C=C/c3ccccc3)cc1)[C@@H]2CO | 1 ± 0.029 | –
62 | CS(=O)(=O)N1C[C@@H]2N[C@H](C1)[C@@H]2c1ccc(-c2ccccc2)cc1 | 0.706 ± 0.03 | –
63 | CC(C)NC(=O)Nc1ccc2c(c1)C(=O)N(C)[C@H]1CC[C@@H](CC(=O)NCc3ccc(F)cc3)O[C@H]1CO2 | 0.814 ± 0.17 | –
64 | Cc1noc(C)c1NC(=O)N(C)C[C@@H]1OCc2ccccc2-c2c(n(C)c3ccccc23)C(=O)N([C@@H](C)CO)C[C@H]1C | 1.02 ± 0.1 | –
65 | CN1[C@@H]2CN(C(=O)C3CCCCC3)c3ccccc3[C@@H]2[C@@H]1CO | 1.06 ± 0.063 | –
66 | OC[C@H]1[C@H](c2ccc(C#Cc3ccccc3F)cc2)[C@@H]2CN(CC3CCOCC3)CCCCN12 | 0.8726 ± 0.0019 | –
67 | Cc1ccccc1S(=O)(=O)N1C[C@@H]2N[C@H](C1)[C@H]2c1ccc(/C=C/c2ccccc2)cc1 | 1 ± 0.048 | –
68 | Cc1noc(C)c1NC(=O)N1C[C@@H](O)COC[C@@H]2O[C@H](CC(=O)N3CCc4ccccc4C3)CC[C@H]21 | 1.08 ± 0.11 | –
